According to PubChem BioAssay AID1159580 (chemical genetic matrix, 2015):
Several values for one entry are separate records, joined by “and”; a condition that tells them apart may be missing. Identical values can stand only once. Hit rate of the full screen: of about 5,500 compounds, about 2,000 (36%) were called active. Not shown: some 18% with an inconclusive outcome. Cut-off read from the data, not from the text of the source: active = normalized growth mostly below about 0.91 (no sharp cut-off); inconclusive = no clear call, values can overlap the other calls; inactive = mostly above about 0.92. The list shows a part of the results.

Test: chemical genetic growth profiling, strain panel (AID 1159580);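 note: tested at 20 µM; growth read once vehicle control cultures reached saturation at 30 °C; 1 = growth at the plate median or of vehicle wells; lower values mean less growth of the strain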
Conditions: S. cerevisiae deletion strains, growth OD

Measured: normalized growth

NCCCS(=O)(=O)O
inactive: locus YAL013W, strain DEP1, hits give low values 0.978 and 1.01 | locus YAL021C, strain ccr4, hits give low values 1 | locus YAL026C, strain drs2, hits give low values 1.04 | locus YAL030W, strain snc1, hits give low values 1.02 | locus YAL040C, strain CLN3, hits give low values 1.01 | locus YBL061C, strain skt5, hits give low values 1.02 | locus YBR009C, strain hhf1, hits give low values 1.02 | locus YBR021W, strain FUR4, hits give low values 1 | locus YBR023C, strain chs3, hits give low values 1.03 | locus YBR171W, strain sec66, hits give low values 1.02 | locus YBR229C, strain ROT2, hits give low values 0.955 | locus YBR231C, strain swc5, hits give low values 1.01 | locus YBR279W, strain paf1, hits give low values 1.01 | locus YCL011C, strain gbp2, hits give low values 1.02 | locus YCL016C, strain dcc1, hits give low values 1.01 | locus YCL029C, strain bik1, hits give low values 0.991 | locus YCL061C, strain MRC1, hits give low values 1.02 | locus YCL069W, strain vba3, hits give low values 1.02 | locus YCR088W, strain abp1, hits give low values 1.02 | locus YDL005C, strain med2, hits give low values 1.05 | locus YDL035C, strain GPR1, hits give low values 0.988 | locus YDL040C, strain nat1, hits give low values 1.01 | locus YDL074C, strain BRE1, hits give low values 1.03 | locus YDL101C, strain DUN1, hits give low values 0.982 | locus YDL134C, strain PPH21, hits give low values 0.985 | locus YDL185W, strain tfp1, hits give low values 0.982 | locus YDL192W, strain arf1, hits give low values 0.984 | locus YDR001C, strain nth1, hits give low values 1.02 | locus YDR069C, strain doa4, hits give low values 1.01 | locus YDR101C, strain arx1, hits give low values 0.999 | locus YDR137W, strain rgp1, hits give low values 1.03 | locus YDR150W, strain NUM1, hits give low values 0.964 and 1.02 | locus YDR159W, strain sac3, hits give low values 1.01 | locus YDR162C, strain NBP2, hits give low values 0.982 | locus YDR195W, strain ref2 1.02 | locus YDR297W, strain sur2, hits give low values 1.02 | locus YDR318W, strain mcm21, hits give low values 1 | locus YDR334W, strain swr1, hits give low values 1.03 | locus YDR335W, strain msn5, hits give low values 1.02 | locus YDR388W, hits give low values 0.997 | locus YDR392W, strain spt3, hits give low values 0.936 | locus YDR502C, strain sam2, hits give low values 0.982 | locus YEL003W, strain gim4, hits give low values 1.02 | locus YEL037C, strain rad23, hits give low values 1.02 | locus YEL061C, strain CIN8 (second series), hits give low values 1.03 | locus YEL061C, strain CIN8, hits give low values 0.981 | locus YER002W, strain NOP16, hits give low values 1.01 | locus YER015W, strain faa2, hits give low values 0.994 | locus YER016W, strain bim1, hits give low values 1.03 | locus YER110C, hits give low values 0.961 | locus YER111C, strain swi4, hits give low values 1.03 | locus YER155C, strain BEM2 (second series), hits give low values 1.02 | locus YER155C, strain BEM2, hits give low values 0.988 | locus YER167W, strain BCK2, hits give low values 1 | locus YFR010W, strain ubp6, hits give low values 1.04 | locus YGL078C, strain dbp3, hits give low values 0.977 | locus YGL086W, strain mad1, hits give low values 0.98 | locus YGL167C, strain pmr1, hits give low values 1.02 | locus YGL173C, strain kem1, hits give low values 1.03 | locus YGL227W, strain vid30, hits give low values 1.03 | locus YGL240W, strain doc1, hits give low values 1 | locus YGL248W, strain PDE1, hits give low values 0.985 | locus YGL253W, strain hxk2, hits give low values 1.04 | locus YGR078C, strain PAC10, hits give low values 1 | locus YGR135W, strain pre9, hits give low values 0.977 | locus YGR229C, strain SMI1, hits give low values 1 | locus YGR252W, strain gcn5, hits give low values 0.908 | locus YHR013C, strain ard1, hits give low values 1.02 | locus YHR027C, strain rpn1, hits give low values 1.03 | locus YHR030C, strain SLT2, hits give low values 0.984 and 1.01 | locus YHR079C, strain IRE1 (second series), hits give low values 0.989 | locus YHR079C, strain IRE1, hits give low values 0.996 | locus YHR094C, strain hxt1, hits give low values 0.999 | locus YHR129C, strain ARP1, hits give low values 0.989 | locus YHR142W, strain chs7, hits give low values 1.06 | locus YHR200W, strain rpn10, hits give low values 0.993 | locus YIL066C, strain RNR3, hits give low values 0.975 | locus YIL073C, strain SPO22, hits give low values 0.985 | locus YIL125W, strain kgd1, hits give low values 0.981 | locus YIR030C, strain dcg1, hits give low values 0.985 | locus YJL092W, strain hpr5, hits give low values 1.03 | locus YJL095W, strain BCK1 (second series), hits give low values 1.02 | locus YJL095W, strain BCK1, hits give low values 1.03 and 1.01 | locus YJL115W, strain asf1, hits give low values 1.03 | locus YJL129C, strain trk1, hits give low values 1.05 | locus YJL134W, strain LCB3, hits give low values 0.985 | locus YJL154C, strain vps35, hits give low values 1.02 | locus YJL164C, strain tpk1, hits give low values 1.01 | locus YJL166W, strain qcr8, hits give low values 1.02 | locus YJL168C, strain set2, hits give low values 0.996 | locus YJL187C, strain SWE1 (second series), hits give low values 0.983 | locus YJR043C, strain POL32, hits give low values 1.02 | locus YJR066W, strain TOR1, hits give low values 0.984 | locus YJR075W, strain HOC1, hits give low values 0.995
